Measurements published in PubChem BioAssay (Tox21).
“And” between values parts separate entries of the source, which are not always exact repeats. Equal entries are not always repeated. Inconclusive results are not listed. Unmarked numbers belong to inactive results. The source made the active and inactive calls. The call rests on the fitted dose curve; in most records, active means well fitted cell-killing curve with a large enough effect in the repeat runs; inconclusive means weak or mixed curves, or effect the other way; inactive means flat fitted curve, though single readings scatter.

Assay: qHTS RealTime-Glo MT Cell Viability Assay in HEK293 cells - 40 hour (AID 1224874); further: nearly all actives have a fitted effect of over 50% in size
Details: RealTime-Glo luminescence; max response: hits give low values
Source text: U.S. Tox21 Program National Center for Advancing Translational Sciences [NCATS] NIH Chemical Genomics Center [NCGC] U.S. Environmental Protection Agency [EPA] National Institutes of Environmental Health Sciences [NIEHS] National Toxicology Program [NTP] U.S. Food and Drug Administration [FDA] Tox21 Assay Overview: Measure of cell viability is critical in the cell-base assay. Analysis of cell viability is necessary for the characterization of cell responses to cytotoxic drugs and environmental stress. A RealTime-Glo MT Cell Viability Assay to monitor cell viability in real time of continues cell culture during 40 hours of compound treatment was used to screen Tox21 10K library compounds in Hek293 cells. The RealTime-Glo MT Cell Viability Assay is a nonlytic, homogeneous, bioluminescent method to measure cell viability in real time using a simple, plate-based method. The assay involves adding NanoLuc luciferase and a cell-permeant prosubstrate to cells in culture. Viable cells reduce the proprietary prosubstrate to generate a substrate for NanoLuc luciferase. This substrate diffuses from cells into the surrounding culture medium, where it is rapidly used by the NanoLuc Enzyme to produce a luminescent signal. The signal correlates with the number of viable cells, making the assay well suited for cytotoxicity studies.
Tox21 Assay Protocol Summary: The mixture of Hek293 cell suspension and reagents were dispensed at 600cells/6 ul/well in 1536-well tissue culture treated black solid bottom plates using a Multidrop dispenser. After the assay plates were incubated at a 37 C/5% CO2 incubator for 5 hours, 23 nL of compounds dissolved in DMSO, positive and negative controls was transferred to the assay plate by a pintool work station. The plates were incubated at 37 C for 40 hours. The luminescence intensity were measured at 0h, 8h, 16h, 24h, 32h and 40h time points using ViewLux plate reader during compound treatment.
On the % scale 0 is the no-effect control and ±100 the full control effect; potency means the concentration at half of the fitted maximal effect.

SMILES	Potency	max response
Cc1c2ccccc2c(C)c2c1ccc1ccccc12	43.2 µM (active) and 34.7 µM (active)	–
OC[C@H]1O[C@H](O[C@H]2O[C@H](CO)[C@@H](O)[C@H](O)[C@H]2O)[C@H](O)[C@@H](O)[C@@H]1O	–	25.1%
CC1(C)CCC[C@]2(C)[C@H]3CC(=O)O[C@]3(C)CC[C@@H]12	–	-15.3%
CCN(CC)c1ccc2c(-c3ccc(S(=O)(=O)O)cc3S(=O)(=O)[O-])c3ccc(=[N+](CC)CC)cc-3oc2c1	–	-15.9%
CN(C)Cc1cc(C(C)(C)C)c(O)c(C(C)(C)C)c1	–	-1.74%
COc1ccc(-c2coc3cc(O)ccc3c2=O)cc1	–	-10.2%
C=CCCC(=O)/C=C/C1C(C)=CCCC1(C)C (stereo not given)	–	-12.7%
Oc1c(I)cc(Cl)c2cccnc12	24.5 µM (active)	–
O=C1CCCCCCCCCCCCCCCO1	–	4%
C=CC(=O)OCCOC(=O)C=C	49 µM (active)	–
O=C(O)c1ccc2cc(C(=O)O)ccc2c1	–	7.36%
O=C(/C=C/c1ccccc1)OC/C=C/c1ccccc1	–	-1.97%
CC1=CCC(=C(C)C)CC1	–	-2.74%
Nc1nc2c(ncn2COCCO)c(=O)[nH]1	–	0.456%
Cc1cc(-n2nc3ccc(Cl)cc3n2)c(O)c(C(C)(C)C)c1	–	-5.47%
COc1cc(S(=O)(=O)O)c(C)cc1N=Nc1c(O)ccc2cc(S(=O)(=O)O)ccc12	–	-10.3%
O=C(Nc1ccc2c(O)c(N=Nc3ccc(N=Nc4ccc(S(=O)(=O)O)cc4)cc3)c(S(=O)(=O)O)cc2c1)c1ccccc1	–	-19.7%
CCCNCCC	–	-5.51%
O=C(O)Cc1ccc2c(c1)C(=O)c1ccccc1CO2	–	1.5%
CC(C)CCOC(=O)/C=C/c1ccccc1	–	-4.61%

SMILES	Potency	max response
CCC(CC)C(C)CCOC(C)=O (stereo not given)	–	20.3%
Cc1ccc(C)cc1	–	12.3%
Cc1ccc(C(C)C)cc2c(C)ccc1-2	–	-5.67%
C#CC1(O)CC[C@H]2[C@@H]3CCC4=CCCC[C@@H]4[C@H]3CC[C@@]21C (stereo not given in full)	19.5 µM (active) and 19 µM (active)	–
O=C(O)[C@H](O)[C@@H](O)[C@H](O[C@@H]1O[C@H](CO)[C@H](O)[C@H](O)[C@H]1O)[C@H](O)CO	–	11.3%
CCc1ccc(Br)cc1	–	5.1%
CCCCCCCCCCOC(=O)c1ccccc1C(=O)OCCCCCCCC	–	1.51%
CCN1C(=O)c2ccccc2C1Nc1ccc(OCCN2CCCCC2)cc1 (stereo not given)	4.77 µM (active)	–
Clc1ccnc(Cl)n1	–	11.8%
CCCCCC(C)OC(=O)COc1ccc(Cl)c2cccnc12 (stereo not given)	–	-19.2%
CC(C)(C)CC(C)(C)c1ccc(Nc2ccc(C(C)(C)CC(C)(C)C)cc2)cc1	–	9%
CCCCC/C=C\C/C=C\CCCCCCCC(=O)O	–	6.43% and 5.51%
C=C(CC)C(=O)c1ccc(OCC(=O)O)c(Cl)c1Cl	–	-6.17% and 15.5%
Cc1c(N)cccc1C(F)(F)F	–	-0.691%
COC(=O)c1ccccc1C	–	-4.12%
Cc1c(F)c(N2CCNC(C)C2)cc2c1c(=O)c(C(=O)O)cn2C1CC1 (stereo not given)	–	11.8%
CCCCCCC1CCCC(=O)O1 (stereo not given)	–	3.13%
C=Cc1cccc(C)c1	–	-2.09% and 3.82%
O=S(=O)(O)c1ccc(Nc2nc(Nc3ccc(/C=C/c4ccc(Nc5nc(Nc6ccc(S(=O)(=O)O)cc6)nc(N(CCO)CCO)n5)cc4S(=O)(=O)O)c(S(=O)(=O)O)c3)nc(N(CCO)CCO)n2)cc1	–	-1.51%
CCCCN(CCCC)CC(O)c1cc(Cl)cc2c1-c1ccc(Cl)cc1/C2=C/c1ccc(Cl)cc1 (stereo not given)	–	-17.2%
